Source: PubChem BioAssay (National Center for Advancing Translational Sciences (NCATS))
Shiga toxin inh = A qHTS for Small Molecule Inhibitors of Shiga Toxin; Vero cells, Shiga toxin protein synthesis inhibition reporter; 290,000 compounds, 9.2% hits; inhibition, % at 38.7 µM; in the data active = inhibition mostly above about 28%, no sharp cut-off; inactive = mostly below about 43%; note: 0% is about no effect
Pf growth 96h = Primary qHTS for delayed death inhibitors of the malarial parasite plastid, 96 hour incubation; P. falciparum luciferase reporter growth, 96 h; Potency, µM (series often up to 28.7 µM), for inactives: top-dose activity change, negative = inhibition, actives largely listed as inhibitors; AID 504834, 2011; 320,000 compounds, 6.9% hits; note: potency is the fitted concentration of half-maximal effect; % is set by controls: 0 for no effect and ±100 for the full control effect
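Delayed-death screen, second-generation endpoint: infected erythrocytes, 2% hematocrit, 0.05% parasitemia final; 96 hours at 37 C, 5% CO2; luciferase detection reagent; luminescence decrease equals reduced growth.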
HCMV antiviral = qHTS Assay for inhibitors of the human cytomegalovirus (HCMV); HFF cells, HCMV-luciferase reporter, 72 h; hits give low values; activity change, negative = inhibition, % at 57.5 µM; 410,000 compounds, 4.5% hits; AID 1259415, 2018; in the data active = activity change below about -60%; inconclusive = no clear call, values can overlap the other calls; inactive = above about -39%; note: % is set by controls: 0 for no effect and ±100 for the full control effect
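Screen run at 2 compound doses on HFFs infected with reporter HCMV, MOI 1 PFU/cell. Luciferase activity from cell lysates at 72 h post infection gave inhibition relative to buffer-only and Salinomycin wells.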
Pf growth 48h = Primary qHTS for delayed death inhibitors of the malarial parasite plastid, 48 hour incubation | P. falciparum luciferase growth in erythrocytes, 48 h | Potency, µM (highest dose often 28.7 µM), for the others: at the top dose activity change, negative = inhibition, actives largely listed as inhibitors | 310,000 compounds, 5.9% hits | AID 504832, 2011; note: potency is the fitted concentration of half-maximal effect; % is set by controls: 0 for no effect and ±100 for the full control effect
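First compound was added to culture medium, then infected red cells at 0.1% parasitemia and 2% hematocrit (final). After incubation at 37 C under 5% CO2, luciferase detection reagent was dispensed and light output recorded.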
CHX counter = Cycloheximide Counterscreen for Small Molecule Inhibitors of Shiga Toxin; cell reporter, cycloheximide protein synthesis inhibition counterscreen; max response, %; 300,000 compounds, 12% hits; in the data active = max response mostly above about 13%, no sharp cut-off; inactive = mostly below about 14%; note: read at 38.3 µM for the half of the compounds with a filed dose; 0% is about no effect
HCV inh = qHTS Assay for Inhibitors of Hepatitis C Virus (HCV); Huh7.5.1 HCVcc-Cre infection, luciferase reporter, 44 h; Potency, µM (series often up to 41.8 µM), for inactives: at the top dose activity change, negative = inhibition, most hits filed as inhibitors; 340,000 compounds, 3.4% hits; note: potency is the fitted concentration of half-maximal effect; % is set by controls: 0 for no effect and ±100 for the full control effect
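A cell-based infection assay in which seeded cells (1,000 per well) receive test compound after 4 h, are inoculated with HCVcc-Cre at approximately 0.5 moi, and are incubated 44 h before luminescence detection.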
Numbers without * were called inactive; i = inactive; ? = inconclusive; · = not tested or not shown; + = active, no number; [ ] = dose if it differs, or a comment. Hits are enriched below; roughly 21% of the tested compounds scored in any of these assays. Unless noted, calls come from the whole dose curve; as a rule, active = well fitted inhibition curve with a large enough effect; inconclusive = small, poorly fitted or top-dose-only effect, or another doubt; inactive = no such curve, though single readings can be large or run the other way.

SMILES	Shiga toxin inh	Pf growth 96h	HCMV antiviral	Pf growth 48h	CHX counter	HCV inh
CN1C(=O)C(=Cc2c(OCc3cnc(Cl)s3)ccc3ccccc23)C(=O)N(C)C1=O	82.5*	25.9%	494.4	36.8%	53.1*	?
CCCCCOc1ccc(C(O)C(CN2CCOCC2)c2ccccc2)cc1 (stereo not drawn)	-3.0	-3.8%	-25.9	2.62µM*	-0.7	-0.8%
Cc1cccc(C)c1NC(=O)CN(C)S(=O)(=O)c1ccc(-c2ccc(=O)[nH]n2)s1	-10.0	3.2%	-14.3	?	6.8	-1.3%
Cc1onc(-c2c(F)cccc2Cl)c1C(=O)Nc1cc(S(=O)(=O)N2CCCCC2)ccc1O	·	·	-100.2*	·	·	?
Cc1ccc(C(c2c(C)nn(-c3ccccc3)c2N)c2c(C)nn(-c3ccccc3)c2N)cc1	-7.1	13.1µM*	8.4	10.4µM*	-3.6	0.8%
CCCOC(=O)c1c(NC(=O)c2cc3ccccc3c(=O)o2)sc2c1CCC(C)C2 (stereo not drawn)	·	·	20.0	·	·	·
Cc1ccc(-n2nnnc2SCC(=O)N2CCc3ccccc3C2)cc1	-4.4	1.2%	31.9	-12.2%	7.0	?
CCN(CC)S(=O)(=O)c1ccc(C(=O)NC2CC(=O)N(c3ccc4c(c3)OCCO4)C2)cc1 (stereo not drawn)	·	·	-6.1	·	·	·
CN(N)c1nc(C(F)(F)F)nc2ccccc12	-16.6	8.1%	?	-29.6%	-5.1	-7.7%
C=C(C)c1cccc(C(C)(C)NC(=O)Nc2nncs2)c1	-6.4	2.2%	-18.5	-10.7%	-2.4	?
C[C@H](CO)N1C[C@H](C)[C@@H](CN(C)S(C)(=O)=O)Oc2ccc(NC(=O)Cn3cnnn3)cc2C1=O	·	·	-23.8	·	·	21.9%
CC(=O)c1cc(-c2ccc(F)cc2)n(CC(=O)NC2CCCCCC2)c1C	·	·	0.0	·	·	·
COc1cccc(NS(=O)(=O)c2cc3c4c(c2)C(C)C(=O)N4CCC3)c1 (stereo not drawn)	·	·	-11.1	·	·	·
O=C(NN=C1CCCC1)c1n[nH]c2c1CCC2	27.0	?	-6.8	0.0%	23.9*	1.4%
CCCc1c(-c2cccc(Cl)c2)ncn1Cc1cccc(-c2ccccc2)c1	·	·	-15.9	·	·	·
COc1cc(/C=C2\CCC(C3CCCC3)C2=O)cc(OC)c1OC (stereo not drawn)	-1.1	0.0%	?	-20.4%	-1.9	-28.7%
O=C(CCNC(=O)c1ccc([N+](=O)[O-])cc1)NCCC1=CCCCC1	·	-12.0%	3.4	-5.5%	·	-4.6%[8.37 µM]
CCC(=O)Oc1c(Sc2ccc(Cl)cc2)c(C)nn1-c1ccccc1	·	·	-93.5*	·	·	·
CN(Cc1nc(-c2ccc(Cl)cc2)no1)C(=O)CCN1C(=O)[C@H]2CC=CC[C@H]2C1=O	-1.4	23.8%	-21.0	11.4%	3.0	?
Cc1ccc(S(=O)(=O)C/N=C(/NC(=S)N(c2ccccc2)c2ccccc2)c2ccccc2)cc1	49.5*	?	47.6	·	21.5*	-24.0%
CN1CCN(c2ccc(NC(=O)N3CCc4ccccc43)cc2)CC1	20.4	263.7%	-78.0*	124.1%	17.5*	7.7%
COc1ccccc1C(C)Nc1ccc(S(=O)(=O)N2CCN(C)CC2)cc1[N+](=O)[O-] (stereo not drawn)	·	16.5µM*	-9.5	11.7µM*	·	11.2µM*
Cc1ccc(Cn2c(=S)[nH]c3ccc(N4CCOCC4)cc3c2=O)o1	27.2	0.0%	33.3	?	15.6*	?
CC(=O)c1c(C)[nH]c(C(=O)Nc2cccc(C)c2C)c1C	16.7	17.1%	10.5	5.1%	-1.0	-9.9%
Cc1ccc(C)c(N(C)C(=O)CCNC(=O)Cn2cnc3ccccc3c2=O)c1	·	·	-7.4	·	·	·
SMILES	Shiga toxin inh	Pf growth 96h	HCMV antiviral	Pf growth 48h	CHX counter	HCV inh
CCOc1ccc(Cl)cc1CSc1ncn[nH]1	-5.9	?	-67.7*	?	-4.2	?
CN(C)C(=O)c1ccc(NC(=O)Cn2nc(-c3ccccc3)c3ccccc3c2=O)cc1	·	·	4.1	·	·	·
COc1cc2ccccc2cc1C(=O)N1CCc2ccccc21	·	?	-19.1	9.28µM*	·	8.91µM*
CC(NC(=O)c1ccc(F)cc1)C(=O)NC1=NCCS1 (stereo not drawn)	-1.4	?	-9.7	37.6%	1.1	10.0%
O=C1CC(c2ccco2)CC(O)=C1C=NCC1NCCc2ccccc21 (stereo not drawn)	6.1	1.0%	54.4	10.4µM*	-2.3	16.1%
CCOC(=O)N1CCN(C(=O)CN(c2cccc(C)c2)S(=O)(=O)c2ccccc2)CC1	-7.8	-1.3%	-6.1	?	-7.1	-2.8%
CC(CNC(=O)CCS(=O)(=O)c1ccc2c(c1)oc(=O)n2C)c1ccccc1 (stereo not drawn)	14.0	9.28µM*	-0.2	?	0.6	-3.5%
COc1ccc(-c2cc(C(F)F)nn2-c2ccc(S(N)(=O)=O)cc2)cc1F	·	3.9%	·	0.0%	·	·
NC(=O)COc1ccc2cc(-c3ccc(F)cc3)c(=O)oc2c1	35.4*	42.3%	52.1	37.5%	21.2*	28.5%
Cc1ccc(S(=O)(=O)c2c(C)nn(C(C)(C)C)c2OC(=O)c2ccc(Br)o2)cc1	8.5	18.8%	-64.3*	26.3%	9.9	?
O=C1OCCC1N(C(=O)C1CC1)c1cccc(Cl)c1 (stereo not drawn)	-8.3	·	·	·	-3.6	·
O=C(CN1CCCCC1)Nc1ccccc1Oc1ccccc1	-6.2	?	?	?	-2.1	-17.2%
CC(C)CNC(=O)Nc1ccc(F)c(Cl)c1	40.1	?	88.1	4.1%	26.1*	9.7%
COCCNC(=O)C1CC(c2ccc(C(F)(F)F)cc2)=NO1 (stereo not drawn)	·	·	-19.7	·	·	6.9%
COc1ccc2nc(C)cc(SCC(=O)N/N=C/c3ccc(O)cc3O)c2c1	12.7	-3.0%	-20.6	?	-2.4	12.6µM*
COc1cccc(/C=C2\SC(=S)N(CCC(=O)NC3C=CS(=O)(=O)C3)C2=O)c1 (stereo not drawn)	8.8	?	-33.5	?	2.7	?
COc1ccccc1NS(=O)(=O)c1ccc(C(=O)NCc2ccncc2)cc1	·	22.0%	+	41.6%	·	-7.5%
COc1cc(CC(=O)Nc2ccc(S(=O)(=O)NC3=NCCCCC3)cc2)cc(OC)c1OC	14.0	?	22.7	-10.0%	-4.5	12.7%
NC(=O)C(c1ccc(Cl)cc1)c1ccc(Sc2ccc(Cl)cc2)nn1 (stereo not drawn)	-4.9	-88.5%	-89.1*	·	0.7	?
CCCCc1c(-c2cccc(Cl)c2)ncn1CCc1ccccc1OC	·	·	-80.2*	·	·	·
COc1ccc(Oc2ccc(/C=N/NC(=O)c3cccnc3)cc2[N+](=O)[O-])cc1	-6.1	14.2%	-80.3*	-7.9%	-1.6	?
Cc1cc(Cl)ccc1OCC(=O)N(Cc1ccc(N(C)C)cc1)CC1CCCO1 (stereo not drawn)	·	·	-30.0	·	·	·
